Records with an inconclusive call do not appear. Where a call stands in place of a potency, no number is given. A number with no mark means an inactive call. Calls of active or inactive are those of the source. The call rests on the fitted dose curve; in most records, active means well fitted inhibition curve with a large enough effect; inconclusive means small, poorly fitted or top-dose-only effect; inactive means flat fitted curve, though single readings scatter.

This experiment in a line: P-glycoprotein substrates identified in KB-8-5-11 adenocarcinoma cell line, qHTS therapeutic library screen (AID 1346987). Further: nearly all actives have a fitted effect of over 65% in size. The following applies: KB-8-5-11 (P-gp overexpressing) viability, CellTiter-Glo, 72 h; series mostly up to 44.5 µM. In short, it runs like this:
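In this qHTS, P-gp-rich KB-8-5-11 cells received library compounds across a concentration range. Viability was quantified by luminescence after 72 h at 37 degree C.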
A general note: Quantitative high-throughput screening tests each substance at several concentrations.
As to `O=S(=O)(Nc1ccc(C(O)(C(F)(F)F)C(F)(F)F)cc1)c1cccs1`, the Potency entry was “inactive”. For `O=C(O)c1n[nH]c2c1C[C@H]1C[C@@H]21`, the Potency entry is “inactive”.

In the case of `COC1CC(=O)C23C(=O)NC(CC(C)C)C2C(C)C(C)=CC3/C=C(\C)CCC1O` (configuration not stated), the Potency result is “inactive”. In the case of `CO[C@H]1C=C2C(CC[C@H](O[C@@H]3O[C@H](CO)[C@@H](O)[C@@H](O)[C@H]3O)C2(C)C)[C@]2(C)CC[C@]3(C)C([C@H](C)C(O)C(C=C(C)C)O[C@@H]4O[C@H](CO)[C@@H](O)[C@@H](O)[C@H]4O)CC[C@@]3(C)C12` (some centres not stated), the activity change, negative = cytotoxicity is 0.439% [at 9.29 µM]. For the molecule `CC(=C/C(=O)O)/C=C/[C@]1(O)[C@@]2(C)CO[C@]1(C)C[C@H](O[C@@H]1O[C@H](CO)[C@@H](O)[C@H](O)[C@H]1O)C2`, the Potency entry was “inactive”.

Turning to `COc1ccc2c(c1O)OC[C@H]1c3ccc(O)cc3O[C@@H]21`, the Potency entry was “inactive”. On the same count and under the same terms, the same measure for `CC1=CC(=O)C[C@H]2[C@@H]1CC[C@@H](C)[C@]21CO[C@H](c2ccoc2)C1=O`: “inactive”. The same measure, in the same setting: the result for `CC(=O)OC1C(O)C(C)=C(CCC(C)CC(=O)O)C2(C)CCCC(C)(C)C12` (configuration not stated) reads “inactive”; that for `Cn1ccnc1CCOC(c1cc2nccc(C(=O)O)c2[nH]1)c1ccccc1Cl` (configuration not stated), “inactive”; that for `Cc1nnc(C(C)C)n1C1CC2CCC(C1)N2CCC(NC(=O)C1CCC(F)(F)CC1)c1ccccc1` (configuration not stated), “inactive”.

Consider `C=C1CCC2C(C)(C(=O)O)CC(O)CC2(C)C1CC/C(C)=C/C(=O)O` (configuration not stated), for which the Potency entry is “inactive”. The same measure, in the same setting: the same measure for `CCNC(=O)CCC/C=C\C[C@@H]1[C@@H](/C=C/C(O)CCc2ccccc2)[C@@H](O)C[C@@H]1O` (some centres not stated): “inactive”.
